Laboratory results published in PubChem BioAssay AID1619 (SRMLSC, 2009).
In all, about 220,000 compounds went through this assay and about 830 (0.38%) were called active.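 The calls were made as follows: active = compound inhibiting the enzyme by more than half at any dose during confirmatory dose-response retesting; inconclusive = strong single-dose inhibitors picked by rank but not retested; inactive = the rest.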 Only a sample is shown. Potency and affinity values are given separately.

target: Leucine aminopeptidase (Plasmodium falciparum (isolate 3D7)) (UniProt Q8IL11); assay: P. falciparum M17LAP inhibitors, primary screen, biochemical, fluorogenic H-Leu-NHMec substrate, 1536-well (AID 1619); details: recombinant M17LAP, H-Leu-NHMec fluorogenic kinetic assay; at 30 µM; hits give high values;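 also: plate controls were full reaction with DMSO carrier for no effect and no enzyme background for full effect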
Sequence (Q8IL11 whole entry, looked up): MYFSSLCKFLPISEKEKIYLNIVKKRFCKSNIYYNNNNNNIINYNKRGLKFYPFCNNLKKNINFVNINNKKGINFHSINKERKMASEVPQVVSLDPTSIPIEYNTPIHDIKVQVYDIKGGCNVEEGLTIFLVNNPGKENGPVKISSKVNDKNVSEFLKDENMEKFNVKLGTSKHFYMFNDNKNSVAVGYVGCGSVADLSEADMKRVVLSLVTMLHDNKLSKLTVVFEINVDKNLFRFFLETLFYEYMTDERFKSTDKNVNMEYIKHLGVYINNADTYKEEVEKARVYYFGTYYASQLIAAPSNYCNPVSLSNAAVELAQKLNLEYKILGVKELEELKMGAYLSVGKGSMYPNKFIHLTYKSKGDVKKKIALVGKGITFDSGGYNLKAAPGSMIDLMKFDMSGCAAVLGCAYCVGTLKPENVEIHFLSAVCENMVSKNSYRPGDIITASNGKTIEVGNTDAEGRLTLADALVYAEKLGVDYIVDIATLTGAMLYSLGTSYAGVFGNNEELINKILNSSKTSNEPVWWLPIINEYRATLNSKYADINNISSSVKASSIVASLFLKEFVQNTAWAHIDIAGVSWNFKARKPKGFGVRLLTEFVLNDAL

inhibition, inactive:
Cc1cccn2cc(CCNS(=O)(=O)c3cccc([N+](=O)[O-])c3)nc12 -1.3%
COCCn1c(N)c(N(Cc2ccccc2)C(=O)c2ccc(C#N)cc2)c(=O)[nH]c1=O 1.64%
Cc1nn(C)c(Cl)c1C(=O)NC(C(=O)O)c1ccccc1 (stereo not drawn) -0.49%
O=C(O)CSc1nc2ccccc2n1-c1ccccc1 6.57%
C/C=C/Cn1c(Br)nc2c1c(=O)[nH]c(=O)n2C 6.95%
O=C1c2ccccc2-c2cccc(C(=O)N3CCN(C(=O)c4ccccc4)CC3)c21 2.37%
CC1=C(C(=O)N2CCOCC2)C(c2ccc(Br)cc2)NC(=S)N1c1ccccc1 (stereo not drawn) 1.22%
Nc1nonc1C(=Nc1ccc(Br)cc1)NO -2.77%
COc1ccc(NC(=S)N(Cc2ccc(C)cc2)Cc2ccccn2)cc1 4.2%
COc1ccc(-c2cc(C(F)(F)F)n3nc(C(=O)O)nc3n2)cc1 42.7%
NC(=O)CSc1nccn1Cc1ccc(Cl)cc1 -2.93%
CCN(c1ccc(NC(=O)COC(=O)c2cccs2)cc1)C(C)C 38.8%
O=C(COC(=O)c1cccs1)Nc1ccccc1 4.15%
CNC(=S)N1N=C(c2ccc(C)cc2)CC1c1ccc(Cl)cc1 (stereo not drawn) 5.37%
CCOc1[nH]n(-c2ccccc2)c(=O)c1C=Nc1ccc(F)cc1F 2.5%
CCOC(=O)N1CCN(C(=O)/C(=C/c2cccs2)NC(=O)c2cccs2)CC1 16.7%
O=c1c2c3c(sc2[nH]c(=S)n1Cc1ccco1)CCC3 -4.17%
CCn1c(=S)[nH]c2sc3c(c2c1=O)CCCCC3 3.46%
O=C(COC(=O)c1ccccc1OCc1ccc(Cl)cc1)NC1CC1 -0.6%
O=C(O)c1sccc1OCc1ccccc1 -1.01%
Cc1ccc(COc2ccsc2C(=O)O)cc1 -3.31%
COc1ccc(C(=O)CSc2n[nH]c(-c3ccncc3)n2)cc1[N+](=O)[O-] -7.99%
O=c1cc2c(=O)oc3cc(O)c(O)oc3c2c(O)c1O 33%
Cc1c(Br)c(=O)oc2c(Br)c(O)c(O)cc12 45.5%
Cc1ccc(C)c(NC(=O)CSc2nnc(-c3ccco3)o2)c1 1.4%
Cc1cccc(Nc2nnc(SC/C(O)=C(\C#N)c3nc4ccccc4[nH]3)s2)c1 19.5%
Cc1cccc(Nc2nnc(SC/C(O)=C(\C#N)c3nc4ccccc4[nH]3)s2)c1C -9.64%
COc1ccc(S(=O)(=O)N2CCOC2CNC(=O)C(=O)NCc2cccnc2)cc1C (stereo not drawn) 10.8%
CCn1c(=S)[nH]c2c(c1=O)C(C)(C)Cc1ccccc1-2 -1.93%
CN(C)Cc1nc2c(c(=O)[nH]1)C(C)(C)Cc1ccccc1-2 -7.27%
Cc1ccc(S(=O)(=O)c2nc(C)c3c(n2)CCC3)cc1 -1.17%
CCOC(=O)c1cnc(SCC(=O)Nc2cc(C(F)(F)F)ccc2N2CCOCC2)nc1N -15.2%
CC(=O)/C(C#N)=C1\NC(=O)C(Cc2ccccc2C)S1 (stereo not drawn) 23.4%
CC(=O)/C(C#N)=C1\NC(=O)C(Cc2cc(Cl)ccc2Cl)S1 (stereo not drawn) 45.6%
COCCCn1c(SCc2cc(=O)[nH]c3ccccc23)nnc1-c1ccco1 -2.38%
COCCSc1nnc(NC(=O)C2CC(=O)N(c3ccc(C)cc3)C2)s1 (stereo not drawn) 1.69%
O=C1C2CC=CCC2C(=O)N1c1cccc(OS(=O)(=O)c2ccc3ccccc3c2)c1 (stereo not drawn) 6.42%
CC(=O)Nc1ccc(S(=O)(=O)Oc2cccc(N3C(=O)C4CC=CCC4C3=O)c2)cc1 (stereo not drawn) 15.9%
CCOc1ccc(NC(=S)NNC(=S)Nc2cccc(C(F)(F)F)c2)cc1 -5.94%
O=C(NCc1ccco1)c1cc(-c2ccccn2)nc2ccccc12 6.45%
COc1ccc(NC(=S)NNc2ccc([N+](=O)[O-])cc2S(=O)(=O)Nc2ccc(C)cc2C)cc1 4.17%
Cc1ccc(S(=O)(=O)Nc2ccccc2C(=O)OC(C)C(=O)Nc2ccc3ccccc3c2)cc1[N+](=O)[O-] (stereo not drawn) -9.25%
COc1ccc(NC(=O)c2ccccc2NS(=O)(=O)c2ccc(C)cc2)c([N+](=O)[O-])c1 2.55%
O=C(O)c1ccccc1Nc1ccc(OC(F)F)cc1 18.9%
Cc1ccc(NC(=O)C(C)[n+]2ccccc2)cc1[N+](=O)[O-] (stereo not drawn) -17.4%
CCOC(=O)c1nn(-c2ccc(Br)cc2)cc1C(=O)c1cccc2ccccc12 2.03%
O=C(O)C12CC3CC(C1)CC(n1ncc(NCc4ccco4)c(Cl)c1=O)(C3)C2 1.68%
O=C(O)CC12CC3CC(C1)CC(n1ncc(NCc4ccccc4)c(Cl)c1=O)(C3)C2 8.41%
O=C(O)CC12CC3CC(C1)CC(n1ncc(NCc4ccco4)c(Cl)c1=O)(C3)C2 7.19%
O=c1c(Cl)c(NCc2ccccc2)cnn1C12CC3CC(CC(C3)C1)C2 -15.7%
O=C(O)Cc1ccc(Nc2cnn(C34CC5CC(CC(CC(=O)O)(C5)C3)C4)c(=O)c2Cl)cc1 23.1%
O=C(O)CC12CC3CC(C1)CC(n1ncc(NCc4ccccc4Cl)c(Cl)c1=O)(C3)C2 23.6%
O=c1c(Cl)c(NCc2ccc(F)cc2)cnn1C12CC3CC(CC(C3)C1)C2 18.3%
O=c1c(Cl)c(NCc2ccc(F)cc2Cl)cnn1C12CC3CC(CC(C3)C1)C2 -15.2%
COc1ccccc1N1CCN(C(=O)COc2ccc(Cl)cc2Br)CC1 1.89%
CCOC(=O)C1CCN(C(=O)Nc2ccc(OC(F)(F)F)cc2)CC1 7.03%
O=C(c1cc2cccc([N+](=O)[O-])c2oc1=O)N1CCOCC1 14.7%
CCOC(=O)c1c(C)[nH]c(C)c1C(=O)COC(=O)/C=C/c1cccc(C(F)(F)F)c1 -1.01%
